High-throughput results (PubChem BioAssay)
LmPK inh = qHTS Assay for Inhibitors of Leishmania Mexicana Pyruvate Kinase (LmPK); Q27686; purified LmPK, Kinase-Glo ATP luminescence, 1 h; Potency, µM (highest dose often 57.5 µM), usual class: inhibitors; hit rate 0.37% among 290,000
Target sequence (Q27686 whole entry, looked up): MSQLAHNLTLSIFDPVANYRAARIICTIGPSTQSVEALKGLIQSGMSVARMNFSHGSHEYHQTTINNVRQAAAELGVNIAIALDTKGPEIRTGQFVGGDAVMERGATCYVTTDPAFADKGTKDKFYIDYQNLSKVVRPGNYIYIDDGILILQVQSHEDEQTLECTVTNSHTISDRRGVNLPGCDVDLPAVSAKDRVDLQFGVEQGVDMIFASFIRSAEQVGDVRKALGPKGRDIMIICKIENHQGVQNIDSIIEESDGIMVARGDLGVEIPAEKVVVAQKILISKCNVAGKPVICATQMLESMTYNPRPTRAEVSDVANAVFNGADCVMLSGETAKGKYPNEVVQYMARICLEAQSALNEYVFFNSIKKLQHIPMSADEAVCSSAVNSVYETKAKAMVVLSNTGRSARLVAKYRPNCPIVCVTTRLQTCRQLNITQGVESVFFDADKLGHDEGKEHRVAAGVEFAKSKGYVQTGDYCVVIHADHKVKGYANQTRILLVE
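ATP generated from ADP (0.1 mM) and PEP (0.5 mM) by 0.1 nM LmPK over 1 h at room temperature (pH 7.2 imidazole buffer) was detected by coupled luciferase luminescence. Values were normalized to uninhibited and no-enzyme wells.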
Tb PYK inh = qHTS of Trypanosoma Brucei Inhibitors; pyruvate kinase (Trypanosoma brucei), Q57TT1; TbPYK enzyme, Kinase-Glo Plus ATP luminescence, 45 min; Potency, µM (series often up to 76.8 µM), hits mostly inhibitors; hit rate 0.12% among 410,000; note: nearly all actives have a fitted effect of over 50% in size
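Activity of T. brucei pyruvate kinase was followed by Kinase-Glo Plus luminescence after the enzyme reacted 45 min at room temperature with 130 uM ADP (final) and substrate. Test compounds were added before ADP at multiple concentrations.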
FBPA Giardia inh = qHTS Assay for Inhibitors of Fructose-1,6-bisphosphate Aldolase from Giardia Lamblia | A8B2U2 | purified Giardia FBPA | Potency, µM (series often up to 59.6 µM), usual class: inhibitors | hit rate 0.71% among 290,000; note: nearly all actives have a fitted effect of over 55% in size
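40 nM FBPA preincubated 10 min at RT with compound (up to 57.5 uM final), then substrate plus GAPDH/TPI/NAD/arsenate coupling and diaphorase/resazurin added. Fluorescence read after 20 min at RT, 525/598 nm.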
Cycloheximide cs = Cycloheximide Counterscreen for Small Molecule Inhibitors of Shiga Toxin; cell reporter, cycloheximide protein synthesis inhibition counterscreen; max response, %; hit rate 12% among 300,000; AID 2314, 2010; in the data active = max response mostly above about 13%, no sharp cut-off; inactive = mostly below about 14%; note: read at 38.3 µM for the half of the compounds with a filed dose
Sm TGR block = qHTS Assay for the Inhibitors of Schistosoma Mansoni Peroxiredoxins | purified TGR, DTNB reduction, TNB absorbance 405 nm | hit rate 3% among 360,000 | Potency, µM (doses to about 114 µM), actives largely listed as inhibitors | Schistosoma mansoni thioredoxin glutathione reductase (TGR), Q962Y6; note: nearly all actives have a fitted effect of over 60% in size
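TGR 20 nM + NADPH 100 uM (dispensed conc.), cpd preinc 15 min RT; start with NADPH (500 uM addition) then DTNB (15 mM addition). Kinetic TNB absorbance, 405 nm filter. Four-parameter Hill fit across titration.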
Shiga inhibitor = A qHTS for Small Molecule Inhibitors of Shiga Toxin | hit rate 9.2% among 290,000 | Vero cells, Shiga toxin protein synthesis inhibition reporter | inhibition, % at 38.7 µM; in the data active = inhibition mostly above about 28%, no sharp cut-off; inactive = mostly below about 43%
A number is an active result; n = inactive; u = inconclusive; x = no result given. Many of the other results were omitted from the sample, so hits are more common in it than they were. Unless noted, calls come from the whole dose curve; as a rule, active = well fitted curve in the direction sought with a large enough effect; inconclusive = small, poorly fitted or top-dose-only effect, or another doubt; inactive = no such curve, though single readings can be large; an effect the other way counts as inactive or inconclusive.

SMILES	LmPK inh	Tb PYK inh	FBPA Giardia inh	Cycloheximide cs	Sm TGR block	Shiga inhibitor
COc1cc2cc(C(=O)N3CCOCC3)cc(-c3ccc(C)cc3)c2cc1OC	n	n	n	n	n	n
CC(C)CC1C(=O)N(Cc2cn(CCC3OCCO3)nn2)CCS(=O)(=O)N1Cc1ccc(-c2ccncc2)cc1 (stereo not drawn)	x	n	x	x	x	x
Cc1occc1C(=O)N/N=C/c1ccc[nH]1	x	n	x	x	x	x
O=C1NC(=O)/C(=C\c2ccc(OCc3cnc(Cl)s3)cc2)S1	n	n	n	n	n	n
O=[n+]1c2c(n([O-])c3cc(F)c(N4CCCC4)cc31)CCC2	x	n	x	x	x	x
Cc1nn2cc(-c3cccc(Cl)c3)cnc2c1Cl	n	n	n	33.1	n	124.1
Oc1[nH]c2ccccc2c1N=NC(=S)NCCc1ccccc1	n	n	n	n	n	n
CCOC(=O)Nc1ccc(NC(=O)c2ccccc2F)cc1	n	n	n	18	x	85
CCn1c(SCc2nc(-c3ccc(OC)c(OC)c3)no2)nnc1-c1cccs1	n	n	n	15.4	n	n
O=C(CSc1ccccc1)Nc1nccs1	n	n	n	28.1	n	50.4
O=C1CCC(C(=O)N2CCN(c3cnccn3)CC2)CN1CCc1ccccc1 (stereo not drawn)	x	n	x	x	x	x
Cc1ccc(C(=O)Oc2oc(-c3ccccc3)nc2C=Nc2ccc(N(C)C)cc2)cc1	n	n	n	78.0	u	130.5
O=C(Nc1ccccc1C(=O)O)c1ccc2ccccc2n1	n	n	u	30	n	124
Cc1cccc(C)c1Nc1n[nH]c(=S)s1	x	13µM	x	x	x	x
CC(=O)NC1=NC(=O)/C(=C/c2cc(C)n(-c3ccc(NC(C)=O)cc3)c2C)S1	u	n	n	33	u	n
COC(=O)c1ccc(N=NNc2ccc(C(=O)OC)cc2)cc1	n	n	n	122.1	n	126.6
O=C(CCNS(=O)(=O)c1ccc(Br)s1)Nc1ccc(Br)cc1	x	n	x	x	n	x
Cc1ccc(NC(=O)COc2ccccc2)cc1Cl	n	n	n	16.9	n	102.0
CCc1sc(C(=O)Nc2cccc(C(C)=O)c2)cc1C	n	n	n	27.5	n	n
Clc1cccc(Nc2ncnc3ccc(Br)cc23)c1	n	n	n	n	n	n
O=C(N/N=C\c1ccc(-c2cccc(Cl)c2)o1)C(=O)NC1CCCC1	n	n	n	n	x	n
CC(NC(=O)c1ccccc1)C(=O)OCn1nnc2ccccc2c1=O (stereo not drawn)	x	n	x	x	n	x
CCCCn1c(NC(=O)c2ccccc2)nc2ccccc21	n	n	u	n	n	n
Cc1ccc(-c2nc(C#N)c(NCCN3CCCCC3)o2)cc1	n	n	n	15.2	n	24.8
COc1ccc2oc(=Nc3ccc(C(=O)O)cc3)c(C(=O)NCc3ccco3)cc2c1	n	n	n	n	n	n
SMILES	LmPK inh	Tb PYK inh	FBPA Giardia inh	Cycloheximide cs	Sm TGR block	Shiga inhibitor
CC1(C)OC2OC(COC(=O)c3ccccc3)C3OC(C)(C)OC3C2O1 (stereo not drawn)	n	n	n	31	n	n
COc1ccc(/C=N/Nc2ccccn2)c(OC)c1OC	n	n	n	40	n	74
CNc1ccc(/C=C/C(=O)c2ccc(C)cc2)cc1[N+](=O)[O-]	n	n	n	n	n	n
COc1ccc2[nH]cc(CCNc3cc(-c4ccoc4)ncn3)c2c1	x	x	n	x	x	x
COc1ccccc1C(=O)Nc1ccccc1C(=O)OCc1cc(=O)n2c(C)csc2n1	x	n	x	x	n	x
ClCc1csc(-c2ccccc2Cl)n1	n	n	n	n	u	n
CCC(CC)C(=O)Nc1ccccc1-n1cccc1	n	n	n	n	n	n
Cc1ccnc(SC2CC(=O)N(c3ccc(Br)cc3)C2=O)n1 (stereo not drawn)	n	n	n	n	50µM	n
C=CCn1c(SCC(=O)NC2CCCC2)nc2scc(-c3ccco3)c2c1=O	n	n	n	n	11µM	n
CC(=O)Nc1ccc(S(=O)(=O)/N=C2/NC(=O)/C(=C\c3ccco3)S2)cc1	n	n	u	n	14µM	n
O=S(=O)(c1ccc2c(c1)OCCO2)N1CCN(S(=O)(=O)c2ccccc2F)CC1	x	x	x	n	x	n
O=C(Nc1nnc(SCC(=O)N2CCCc3ccccc32)s1)c1cccc2ccccc12	n	n	n	n	n	n
Cc1cccc(N2CCN(Cc3nc(-c4ccc(F)cc4F)oc3C)CC2)n1	n	n	n	n	n	n
CC1CCCC(NC(=O)Cn2cc(C(F)(F)F)cc(Cl)c2=O)C1C (stereo not drawn)	x	n	x	x	n	x
Cc1ccc(S(=O)(=O)CCOC(=O)CNC(=O)OCc2ccccc2)cc1	x	n	x	x	x	x
CCN(CC)CCCNc1nc2ccccc2c2[nH]c3ccc(OC)cc3c12	x	n	x	x	x	x
COc1ccccc1Cc1c(C2CCCCC2)nc2c3ccccc3ccn12	x	n	x	x	x	x
NC(C(=O)O)C1ON=C(Cl)C1O (stereo not drawn)	x	n	x	x	x	x
COc1ccc(C(=O)N2CCC(C(=O)Nc3ccccc3Cl)CC2)cc1	x	n	x	x	n	x
CN(C)c1ccc(C(=O)c2ccccc2)cc1	n	n	n	26.2	n	n
CN(C)c1ccc(S(=O)(=O)N(C)C)cc1NC(=O)Cc1cccc2ccccc12	n	n	n	n	n	n
COCCNc1oc(-c2ccc(Cl)cc2)nc1C#N	n	n	n	38.1	n	70.4
Cc1cccc2cc(CN(Cc3ccco3)C(=O)c3ccncc3)c(=O)[nH]c12	n	n	n	n	31.6µM	n
CCCCCCn1c(=O)n2n(c1=O)C[C@]1(OC(=O)Nc3c(C)noc3C)CN(S(=O)(=O)c3ccc(C)cc3)C[C@]1(O)C2	x	n	x	x	x	x
Nc1c(O)ccc2c1C(=O)c1ccccc1C2=O	14µM	u	u	12	n	n
SMILES	LmPK inh	Tb PYK inh	FBPA Giardia inh	Cycloheximide cs	Sm TGR block	Shiga inhibitor
CC(C)C(=O)Nc1cccc(C(=O)Nc2nnc(C(F)(F)F)s2)c1	x	n	x	x	n	x
COc1cccc(C(=O)Nc2cccc(NC(=O)c3cccs3)c2)c1	n	n	n	11	n	n
O=C1CCCC/C1=C\Nc1ccc(O)cc1	n	n	u	41	u	64
Cc1cc(C)cc(NC(=O)CSc2nncn3c2cc2occc23)c1	x	n	x	x	n	x
Cc1c(Cl)ccc2sc(NC(=O)c3ccc(S(=O)(=O)N4CCCC4)cc3)nc12	x	n	x	x	n	x
COc1cccc(C2/C(=C(/O)c3ccccc3)C(=O)C(=O)N2Cc2ccco2)c1 (stereo not drawn)	n	n	n	n	50µM	n
CC(=O)c1ccc(OCCCC(=O)NCCc2ccccc2)cc1	n	n	x	30.9	n	n
COc1ccc(NC(=O)NS(=O)(=O)c2ccc(C)cc2)cn1	n	n	n	n	n	n
